High-throughput results deposited in PubChem by several laboratories.
Most compounds without a hit are left out; they make up all but 5.2% or so of the library.
SMARCA2 act – SMARCA2 (BRM) function activators, primary screen, cell-based, luminescence, high throughput; MG213 cells, MMTV-luciferase reporter, dexamethasone, overnight; activation, % at 9.1 µM; 370,000 compounds, 1% hits; AID 652017, 2013; in the data active means activation above about 7.8%;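 further: 0% = vehicle wells and 100% = reference activator wells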
Vif imaging – HIV Vif self-association inhibitors, primary screen, imaging, HEK293T, single point. HEK293T cells, Vif self-association by quenched fluorescence, 24 h. 340,000 compounds, 0.35% hits. inhibition, % at 7.49 µM; in the data active means inhibition above about 50%, passing the limit was not always enough
NR3A LBD binder – binders of NR3A ligand-binding domain, primary screen, biophysical, differential scanning fluorimetry, uHTS | Glutamate receptor ionotropic, NMDA 3A (GRIN3A) ligand-binding domain | NR3A LBD differential scanning fluorimetry, Tm shift; 0% = protein alone, 100% = glycine-bound protein | Tm shift relative to glycine control, % at 25 µM | 340,000 compounds, 2.5% hits;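 active means melting temperature shift of at least 10% of the positive control shift, at one fixed dose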
esBAF inh – Bmi1 luciferase reporter increase in mESCs, primary screen, esBAF inhibitor project, mouse ES cells, Bmi1 luciferase knock-in, single point. 24 h; 100% = twice the neutral-well signal. reporter increase, % at 12.5 µM. 350,000 compounds, 2% hits. AID 602393, 2012; in the data active means activation above about 40%;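 further: 0% = median of the plate's neutral control wells and 100% = double that signal; a rise in the Bmi1 reporter signal indicates esBAF inhibition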
SKN-1 block – suppressors of acrylamide-induced Pgst-4::GFP reporter in worms, primary screen, SKN-1 inhibitor project, whole organism, uHTS, GFP/RFP fluorescence ratio, strain VP596 | C. elegans VP596 Pgst-4::GFP/RFP ratio, 24 h | AID 624304, 2012 | inhibition, % at 21.8 µM | 360,000 compounds, 0.49% hits;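 active means interference check ratio from 0.5 to 1.5 plus GFP to RFP signal ratio inhibition reaching or exceeding a fixed threshold, cut at about 30% in these data, passing the limit was not always enough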
NadD inh – inhibitors of S. aureus NadD, primary screen, biochemical, colorimetric, uHTS; Nicotinate-nucleotide adenylyltransferase NadD (Staphylococcus aureus N315); purified NadD enzyme, colorimetric absorbance read-out; inhibition, % at 20 µM; 360,000 compounds, 0.78% hits; AID 602399, 2012; in the data active means inhibition above about 26%
NadD inh conf – inhibitors of S. aureus NadD, confirmation, biochemical, colorimetric, single concentration; shares compounds with NadD inh; purified S. aureus NadD, colorimetric enzyme assay; inhibition, % at 20 µM; 2,000 compounds, 13% hits; AID 624309, 2012; in the data active means inhibition mostly above about 42%, no sharp cut-off; inactive means mostly below about 42%
* marks the source's active call; other numbers are inactive results; u = inconclusive; x = no result shown.

SMILES	SMARCA2 act	Vif imaging	NR3A LBD binder	esBAF inh	SKN-1 block	NadD inh	NadD inh conf
C[C@@H]1CN([C@H](C)CO)C(=O)c2cc(N(C)C)ccc2O[C@@H](C)CCCCO[C@@H]1CN(C)C(=O)c1ccncc1	x	x	x	9.6	x	x	x
Cc1ccc(CN2CCN(C(=O)C3CCCO3)CC2)cc1 (centres undefined)	-1.4	0.4	-1.4	4.6	-12.3	-5.7	x
Cc1ccccc1-c1cnc2c(c1)C(=O)N([C@H](C)CO)C[C@H](C)[C@H](CN(C)C(=O)c1cccnc1)O2	x	x	x	-3.9	x	x	x
COc1cccc(-c2cc(C(=O)Nc3nc4ccccc4s3)c3ccccc3n2)c1	-0.9	-5.9	1.3	9.5	46.3*	35.8*	5.7
CC(C)NC(=O)C1c2ccccc2Oc2ccccc21	-2.0	7.3	1.1	3.2	10.9	-13.3	x
Cc1ccc(C)c(N(CC(=O)NC2CCCC2)C(=O)c2cc3cc4cccc(C)c4nc3s2)c1	-1.3	22.5	-1.2	2.8	-0.1	31.7*	11.5
C[C@@H]1CN([C@@H](C)CO)C(=O)c2cc(NC(=O)Cc3cn(C)c4ccccc34)ccc2O[C@H]1CN(C)S(C)(=O)=O	x	x	x	1.8	x	x	x
Cc1cc(O)c(-c2cc(C(=O)Nc3sc4c(c3C(=O)NCc3ccco3)CCC4)[nH]n2)cc1C	-0.2	-2.6	7.1	x	9.4	35.9*	-0.6
CCOc1ccc(C2C(C(=O)Nc3ccccc3)=C(C)N=c3s/c(=C/c4cccc(OCC(=O)O)c4)c(=O)n32)cc1 (centres undefined)	-0.4	11.2	-8.1	x	1.8	33.1*	44.1
Cc1cccc(COc2ccc(/C=N/NC(=O)c3nnn(-c4nonc4N)c3CN3CCCCC3)cc2)c1	0.9	-3.8	12.9*	u	2.0	30.7*	10.4
CC(C)c1cc(C(=O)N/N=C/c2c[nH]c3ccccc23)n[nH]1	-0.1	-1.6	7.5	7.1	-11.7	-0.6	x
Cc1ccc(Nc2nnc(SC/C(O)=C(\C#N)c3nc4ccccc4[nH]3)s2)c(C)c1	-3.0	-6.8	12.9*	x	10.6	55.7*	60.5*
C=CCn1c(C)cc(-c2csc(NC(=O)CCc3nc4ccccc4c(=O)[nH]3)n2)c1C	0.8	1.7	3.2	-0.8	27.7	51.6*	28.3
CC(=O)Nc1ccc(/C=C/c2nc3ccccc3[nH]c2=O)cc1	5.1	-4.7	-1.8	20.3	22.3	2.4	x
COc1ccc(-c2cc(C(=O)Nc3cccc(S(=O)(=O)NCc4ccco4)c3)c3ccccc3n2)cc1OC	-0.9	-7.3	1.9	x	0.7	57.7*	45.2*
CCOC(=O)c1c(-c2ccccc2Cl)csc1NC(=O)CSc1nc(C)cc(=O)[nH]1	-0.3	-12.0	-12.0	x	6.0	27.6*	55.3*
Cc1cc(C)c2nc(NNC(=O)c3cc(=O)c4ccccc4o3)sc2c1	-0.7	3.6	1.8	22.4	-9.3	58.7*	62.2*
COC(=O)c1ccc2nc(-c3ccc(C#N)cc3)c(Cc3cccc(F)c3)n2c1	1.1	x	x	4.5	1.8	5.9	x
CC1=C(C(=O)OC(C)C)C(c2ccc(Cl)cc2)n2c(sc(=Cc3ccc(OCC(=O)O)cc3)c2=O)=N1 (centres undefined)	0.8	2.2	x	2.8	5.2	30.5*	13.6
O=S(=O)(c1ccc2c(c1)C(=NO)c1cc(S(=O)(=O)N3CCCCC3)ccc1-2)N1CCCCC1	7.8	-37.5	2.2	-88.1	9.6	33.9*	7.5
O=[N+]([O-])c1ccc(Nc2cccc3c2[nH]c2c(-c4ccccc4)nccc23)c([N+](=O)[O-])c1	1.0	-0.7	-2.3	x	23.7	44.3*	16.1
CN(C)CCCNC(=O)C[C@@H]1C=C[C@H](NC(=O)Cc2cccnc2)[C@@H](CO)O1	x	x	x	1.2	x	x	x
C[C@@H]1CN([C@@H](C)CO)C(=O)c2cc(NC(=O)Cc3ccccc3)ccc2O[C@@H](C)CCCCO[C@H]1CN(C)S(=O)(=O)c1ccccc1	x	x	x	-0.3	x	x	x
COc1ccc(C(=O)Nc2cccc(NC(=O)c3cccs3)c2)cc1OC	3.6	-2.3	6.4	2.2	9.3	1.3	x
COCCN1C(=O)Cc2c1nc(N)c1c(N)nc(N3CCN(c4ccc(F)cc4)CC3)c(C#N)c21	-0.9	3.2	3.6	7.4	1.8	37.3*	9.1
SMILES	SMARCA2 act	Vif imaging	NR3A LBD binder	esBAF inh	SKN-1 block	NadD inh	NadD inh conf
O=C(Nc1cccc(S(=O)(=O)NC2=NCCC2)c1)c1cc(-c2ccco2)nc2ccccc12	-3.5	-3.7	-2.6	-6.7	5.3	67.5*	78.3*
CC(C)C[C@@H](CNCC(=O)[C@H](Cc1c[nH]c2ccccc12)NC(=O)c1[nH]cnc1C(=O)N[C@@H](C)CN)NC(=O)c1nc[nH]c1C(=O)N[C@@H](Cc1ccccc1)C(=O)O	-1.0	10.6	1.6	-1.3	-2.8	33.9*	43.3
Cc1ccc(-c2cc(C(=O)Nc3sc4c(c3C(=O)NCc3ccco3)CCC4)[nH]n2)c(O)c1	2.8	0.1	21.2*	x	-12.7	36.1*	-0.3
COc1cc(OC)c(NC(=O)c2ccccc2F)cc1Cl	6.7	-4.7	-1.1	15.0	15.5	-4.7	x
O=c1c2c(-c3ccco3)csc2nc(SCc2cn3cccnc3n2)n1-c1ccccc1	-3.9	x	-2.1	-13.6	-8.5	35.7*	7.9
CSc1nc(N)nc(SCC(=O)C(C)(C)C)c1C#N	2.5	-4.3	-34.0	16.7	13.6	3.2	x
CO[C@H]1CN(C)C(=O)c2cc(NS(=O)(=O)c3ccc(Cl)cc3)ccc2OC[C@H](C)N(C(=O)NC(C)C)C[C@@H]1C	x	x	x	-5.0	x	x	x
Cc1ccc2nc(NC(=O)C3CCN(S(=O)(=O)c4cc([N+](=O)[O-])ccc4Cl)CC3)sc2c1	-5.2	-8.2	4.9	x	7.4	30.9*	-0.2
